{"source": "the supplement of paper PMC13094657", "note": "Where a name gives a salt, the structure may show the parent alone. ± gives the standard deviation of the averaged measurements.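 Further: viability of the cells left after supernatant collection, read with Deep Blue dye added for 4 h, as absorbance at 570 nm minus 600 nm.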", "data": [{"tested_on": "MDA-MB-231", "experiment": "cell viability relative to vehicle unstimulated control (fraction); higher = more viable cells", "conditions": "pre-treatment time: 18 h then 24 h IFNg/TNF", "values": [{"smiles": "C=C1CC[C@H]2[C@@H](/C=C(\\C)C(=O)[C@@]3(OC(C)=O)C[C@H](C)[C@H](OC(=O)c4ccccc4)[C@@H]3[C@H]1OC(C)=O)C2(C)C", "note": "[5,15-Diacetyl-3-benzoyllathyrol] (compound dose: 10 uM)", "cell viability": "1.031 ± 0.01"}, {"smiles": "C/C=C(/C)C(=O)O[C@H]1C(C)=C[C@]23C(=O)[C@@H](C=C(C)[C@@H](O)[C@]12O)[C@H]1[C@@H](C[C@H]3C)C1(C)C", "note": "[20-Deoxyingenol 3-angelate] (compound dose: 10 uM)", "cell viability": "1.04 ± 0.05"}, {"smiles": "COc1cc(C[C@H]2C(=O)OC[C@@H]2Cc2ccc3c(c2)OCO3)cc(OC)c1OC", "note": "[Yatein] (compound dose: 10 uM)", "cell viability": "0.9961 ± 0.0012"}, {"smiles": "CC(C)(O)/C=C/C(=O)[C@](C)(O)[C@H]1[C@H](O)C[C@@]2(C)[C@@H]3CC=C4[C@@H](C[C@H](O)C(=O)C4(C)C)[C@]3(C)C(=O)C[C@]12C", "note": "[Cucurbitacin D] (compound dose: 10 uM)", "cell viability": "0.55 ± 0.022"}, {"smiles": "COc1ccc2c(c1O)-c1c(O)c(OC)cc3c1[C@H](C2)N(C)CC3", "note": "[Corytuberine] (compound dose: 10 uM)", "cell viability": "0.829 ± 0.025"}, {"smiles": "COc1ccc2c3c1O[C@H]1CC(=O)C=C[C@@]31CCN(C)C2", "note": "[Galanthaminone] (compound dose: 10 uM)", "cell viability": "0.953 ± 0.034"}, {"smiles": "CC(C)[C@]12O[C@H]1[C@@H]1O[C@@]13[C@@]1(C)CCC4=C(COC4=O)[C@@H]1C[C@@H]1O[C@@]13C2=O", "note": "[Triptonide] (compound dose: 10 uM)", "cell viability": "0.637 ± 0.069"}, {"smiles": "CN1C2CCC1CC(O)C2", "note": "(configuration not stated) [Tropine] (compound dose: 10 uM)", "cell viability": "0.938 ± 0.13"}, {"smiles": "CC1=C[C@]23C(=O)[C@@H](C=C(COC(=O)c4ccccc4)[C@@H](O)[C@]2(O)[C@H]1OC(=O)c1ccccc1)[C@H]1[C@@H](C[C@H]3C)C1(C)C", "note": "[Ingenol 3,20-dibenzoate] (compound dose: 10 uM)", "cell viability": "1.05 ± 0.061"}, {"smiles": "COC(=O)[C@]1(C)CC[C@]2(C)CC[C@]3(C)C4=CC=C5C(=CC(=O)C(O)=C5C)[C@]4(C)CC[C@@]3(C)[C@@H]2C1", "note": "[Pristimerin] (compound dose: 10 uM)", "cell viability": "-0.0372 ± 0.0069"}, {"smiles": "COc1cc([C@@H]2c3cc4c(cc3C[C@H]3COC(=O)[C@@H]32)OCO4)cc(OC)c1OC", "note": "[4-deoxypodophyllotoxin] (compound dose: 10 uM)", "cell viability": "0.814 ± 0.042"}, {"smiles": "C=C1[C@H](OC(=O)c2ccccc2)C[C@H]2[C@@H](/C=C(\\C)C(=O)[C@@]3(OC(C)=O)C[C@H](C)[C@H](OC(=O)c4ccccc4)[C@@H]3[C@H]1OC(C)=O)C2(C)C", "note": "[Euphorbia Factor L2] (compound dose: 10 uM)", "cell viability": "0.847 ± 0.044"}, {"smiles": "CCCCCCCCCCCCCC(=O)O[C@@H]1[C@@H](C)[C@@]2(O)[C@@H](C=C(CO)C[C@]3(O)C(=O)C(C)=C[C@@H]23)[C@@H]2C(C)(C)[C@]12OC(C)=O", "note": "[12-O-tetradecanoyl phorbol-13-acetate] (compound dose: 10 uM)", "cell viability": "1.06 ± 0.043"}, {"smiles": "C=C(C)C(=O)O[C@H]1[C@@H]2[C@H](C)C(=O)O[C@@H]2C[C@@H](C)[C@@H]2C=CC(=O)[C@]21C", "note": "[Arnicolide D] (compound dose: 10 uM)", "cell viability": "0.784 ± 0.08"}, {"smiles": "C=C1[C@H](OC(C)=O)[C@@H](OC(=O)c2ccccc2)[C@@H](OC(C)=O)C(C)(C)[C@H]2O[C@](O)([C@@H](C)C2=O)[C@@]2(OC(C)=O)C[C@H](C)[C@H](OC(C)=O)[C@@H]2[C@H]1OC(C)=O", "note": "[Kansuinine A] (compound dose: 10 uM)", "cell viability": "0.934 ± 0.028"}, {"smiles": "COc1cc2c(cc1OC)-c1c(OC)c(OC)cc3c1[C@H](C2)N(C)CC3", "note": "[(S)-Glaucine (Alkaloid purified from Papaver somniferum)]", "cell viability": "0.967 ± 0.013"}, {"smiles": "CC1=C[C@]23C(=O)[C@@H](C=C(CO)[C@@H](O)[C@]2(O)[C@H]1O)[C@H]1[C@@H](C[C@H]3C)C1(C)C", "note": "[Ingenol] (compound dose: 10 uM)", "cell viability": "0.906 ± 0.051"}, {"smiles": "CC(C)=CCC[C@](C)(O)[C@H]1CC[C@]2(C)[C@@H]1[C@H](O)C[C@@H]1[C@@]3(C)CC[C@H](O)C(C)(C)[C@@H]3[C@@H](O[C@@H]3O[C@H](CO)[C@@H](O)[C@H](O)[C@H]3O)C[C@]12C", "note": "[Ginsenoside Rh1] (compound dose: 10 uM)", "cell viability": "0.999 ± 0.025"}, {"smiles": "C=C1[C@@H]2CC[C@H]3[C@]4(C)C[C@H](O[C@@H]5O[C@H](CO)[C@@H](OS(=O)(=O)O)[C@H](OS(=O)(=O)O)[C@H]5OC(=O)CC(C)C)CC(C(=O)O)(C(=O)O)[C@H]4CC[C@]3(C2)[C@H]1O", "note": "[Carboxyatractyloside (dipotassium)] (compound dose: 10 uM)", "cell viability": "1.03 ± 0.071"}, {"smiles": "C[C@@H]1CC[C@@]2(OC1)O[C@H]1[C@@H](O)[C@H]3[C@@H]4CC[C@H]5C[C@@H](O[C@@H]6O[C@H](CO)[C@H](O[C@@H]7O[C@H](CO)[C@@H](O)[C@H](O[C@@H]8OC[C@@H](O)[C@H](O)[C@H]8O)[C@H]7O[C@@H]7O[C@H](CO)[C@H](O)[C@H](O[C@@H]8O[C@H](CO)[C@@H](O)[C@H](O)[C@H]8O)[C@H]7O)[C@H](O)[C@H]6O)[C@H](O)C[C@]5(C)[C@H]4CC[C@]3(C)[C@H]1[C@@H]2C", "note": "[Digitonin] (compound dose: 10 uM)", "cell viability": "0.694 ± 0.021"}, {"smiles": "CC(C)=CCCC(C)(O)C1CCC2(C)C1C(O)CC1C3(C)CCC(OC4OC(CO)C(O)C(O)C4O)C(C)(C)C3CCC12C", "note": "[20(R)-Ginsenoside Rh2] (compound dose: 10 uM)", "cell viability": "1.08 ± 0.052"}, {"smiles": "COc1cc(C(=O)O[C@H]2[C@@H]3C=CO[C@@H](O[C@@H]4O[C@H](CO)[C@@H](O)[C@H](O)[C@H]4O)[C@@H]3[C@@]3(CO)O[C@@H]23)ccc1O", "note": "[Picroside II] (compound dose: 10 uM)", "cell viability": "0.923 ± 0.039"}, {"smiles": "C=C1[C@@H]2CCC3[C@@](CC[C@@H]4[C@H](C(=O)O)C[C@@H](O[C@@H]5O[C@H](CO)[C@@H](OS(=O)(=O)O)[C@H](OS(=O)(=O)O)[C@H]5OC(=O)CC(C)C)C[C@@]34C)(C2)[C@@H]1O", "note": "(some centres not stated) [Atractyloside (potassium salt)] (compound dose: 10 uM)", "cell viability": "0.797 ± 0.18"}, {"smiles": "C[C@@H]1C(=O)O[C@H]2[C@H](O)[C@@]34O[C@@H]5OC(=O)[C@H](O)[C@@]56[C@H](C(C)(C)C)[C@H](O)C(OC3=O)[C@]64[C@@]12O", "note": "(some centres not stated) [Ginkgolide C] (compound dose: 10 uM)", "cell viability": "0.9704 ± 0.0066"}, {"smiles": "CC1=C[C@H]2[C@@]3(O)[C@H](C)[C@@H](O)[C@]4(O)[C@H]([C@@H]3C=C(CO)C[C@]2(O)C1=O)C4(C)C", "note": "[Phorbol] (compound dose: 10 uM)", "cell viability": "1.02 ± 0.074"}, {"smiles": "C[C@@]12C[C@@H](c3ccoc3)OC(=O)[C@@H]1CC[C@]1(C)[C@H]2[C@@H]2C=C[C@@]1(O)C(=O)O2", "note": "[Columbin] (compound dose: 10 uM)", "cell viability": "0.9915 ± 0.0091"}, {"smiles": "O=C([O-])c1ccc[n+]([C@@H]2O[C@H](CO)[C@@H](O)[C@H]2O)c1", "note": "[Nicotinic acid riboside] (compound dose: 10 uM)", "cell viability": "0.784 ± 0.36"}]}]}
